Source: PubChem BioAssay (EPA / NIEHS)
Calls of active or inactive are those of the source. Rule for the calls: active = hit-call score of the fitted dose curve at least 0.9, where 1 is the maximum; inactive = score below 0.9.

Each molecule was assayed on MYC, MYC (gene 4609) (assay: LTEA_HepaRG_MYC: Life Technologies and Expression Analysis (LTEA) Assay for MYC using HepaRG (AID 2283518)). Conditions: mRNA level, 48 h; actives raise or lower the signal.
Protocol: LTEA_HepaRG is a cell based, multiplexed-readout assay that uses HepaRG, a human liver cell line, with measurements taken at 48 hours after chemical dosing on a 96-well plate.LTEA_HepaRG_MYC is one of 102 assay component(s) measured in the LTEA HepaRG cell culture assay. It is a marker of Cell proliferation, survival, death.Data from the assay component LTEA_HepaRG_MYC was analyzed into 1 endpoint. This assay endpoint, LTEA_HepaRG_MYC, was analyzed with bidirectional fitting relative to DMSO as the negative control and baseline of activity. Using a type of inducible reporter, measures of mRNA induction for gain or loss-of-signal activity can be used to understand regulation of transcription factor activity. To generalize the intended target to other relatable targets, this assay endpoint is annotated to the dna binding intended target family, where the subfamily is basic helix-loop-helix leucine zipper.
A total of 1060 chemcials from the ToxCast library were tested in eight-point concentration-response experiments. Cell culture and cytotoxicity assays were conducted at Thermo Fisher Scientific's Custom Services facility (Madison, WI). A single lot of human HepaRG cells (Thermo Fisher Scientific, Frederick, MD) was used for the cell culture experiments. 96-well format collagen type I coated plates of human HepaRG cells were prepared using established methods. Briefly, cryopreserved HepaRG cells were thawed, plated at a density of approximately 100,000 cells/well in HepaRG Thaw, Plate, and General Purpose media (HPRG770, Thermo Fisher Scientific), and incubated for 48 hours. 0.5% DMSO was selected as vehicle control to balance the requisite need of DMSO in HepaRG cultures to maintain differentiation (for example, baseline metabolism, proportions of hepatocytes vs. cholangiocytes), while enabling further hepatic receptor pathway activation (for example, PXR and CAR) in response to chemical exposure. 48 hours after plating, the culture medium was replaced with HepaRG Serum-Free Incudtion Media. Cells were exposed to each test chemical in duplicate and maintained in CO2 incubators for another 48 hours. Chemical plates were thawed to room temperature and 200x concentrations of treatment groups were prepared. 8-point conentration-reponse curves were made with the highest exposure at 100 uM, followed by half-log dilutions, all in 0.5% DMSO. Each test plate contained variouse controls, induction positive controls (1mM phenobarbital), cytotoxicity positive controls ([…] aflatoxin B1), vehicle controls (0.5% DMSO), and total lysis controls (0.5% DMSO). Cell morphology images were taken using an Essen IncuCyte FLR automated microscope, with six 96-well plates imaged in about 24 minutes. Images were captured and exported and JPEG files. Spent culture media was transfered to black-well plates for the LDH assay, and remaining media was sorted at -80 C for later use. Cells were treated with RLT buffer and frozen until shipped for gene expression analysis. Total RNA was isolated from the cell suspension in 75 uL of Buffer RLT (Qiagen, Germantown, MD 20874) by Quintiles/Expression Analysis (Durham, NC) using a custom isolation procedure. Total RNA from each plate well was transferred to a preamplification plate. Fluidigm's 96.96 Dynamic ArrayTM (Fluidigm, Amsterdam, the Netherlands) technology was used for gene expression analyses by quantitative reverse transcription polymerase chain reaction (qRT-PCR, performed by Quintiles/Expression Analysis, Durham, NC)89. Standard TaqManTM Assays (Applied Biosystems/ThermoFisher Scientific, Foster City, CA) were used to assess the expression of 93 genes selected based on their selectivity and sensitivity to important hepatic receptors known to be modulated by environmental chemicals; importance in human hepatocyte functionality; and hepatotoxicity. […]

Row | Compound | outcome | AC50
1 | CN(C)c1nc(=O)n(C2CCCCC2)c(=O)n1C | inactive | –
2 | Cc1cc2c3c(c1)C(c1ccccc1)=N[C@@H](NC(=O)c1ccncc1)C(=O)N3CC2 | inactive | –
3 | CC(c1ccc(O)cc1)(c1ccc(O)cc1)c1ccc(O)cc1 | – | 94.2 µM (active)
4 | CCCCCCCCOC(=O)c1ccccc1C(=O)OCCCCCCCC | inactive | –
5 | Oc1ccc(C(c2ccc(O)cc2)(C(F)(F)F)C(F)(F)F)cc1 | – | 77.5 µM (active)
6 | Clc1ccc(C(Cl)(Cl)Cl)cc1 | inactive | –
7 | O=C(O)C(F)(F)C(F)(F)C(F)(F)C(F)(F)C(F)(F)C(F)(F)C(F)(F)C(F)(F)F | – | 78.7 µM (active)
8 | Clc1ccc(Cl)cc1 | inactive | –
9 | CCC(C)(CC)c1cc(NC(=O)c2c(OC)cccc2OC)on1 | – | 25.7 µM (active)
10 | CC#Cc1cc(C)nc(Nc2ccccc2)n1 | – | 28.4 µM (active)
11 | CC(C)(c1ccccc1)c1ccc(O)cc1 | inactive | –
12 | CC1=C2C[C@H]3[C@@H](CC=C4C[C@@H](O)CC[C@@]43C)[C@@H]2CC[C@]12O[C@@H]1C[C@H](C)CN[C@H]1[C@H]2C | inactive | –
13 | Clc1ccc(C(c2ccccc2Cl)C(Cl)(Cl)Cl)cc1 (stereo not given) | inactive | –
14 | CCCCCCCCCc1ccc(O)cc1 | inactive | –
15 | COc1ccc(O)c(C(C)(C)C)c1 | inactive | –
16 | C=CC(=O)NCNC(=O)C=C | inactive | –
17 | COS(=O)(=O)OC | inactive | –
18 | CCOP(=S)(OCC)SCSC(C)(C)C | inactive | –
19 | CC(C)C(=O)OCC(C)(C)C(OC(=O)C(C)C)C(C)C (stereo not given) | inactive | –
20 | O=NN(c1ccccc1)c1ccccc1 | inactive | –

Row | Compound | outcome | AC50
21 | Cc1cccc([N+](=O)[O-])c1 | inactive | –
22 | Cc1cccc(C)c1N | inactive | –
23 | C[C@]12CCC(=O)C=C1CC[C@@H]1[C@@H]2CC[C@@]2(C)[C@H]1CC[C@]2(C)O | inactive | –
24 | ClC(Cl)=C(c1ccc(Cl)cc1)c1ccc(Cl)cc1 | inactive | –
25 | c1cc2ccc3cccc4ccc(c1)c2c34 | inactive | –
26 | Oc1c(Cl)c(Cl)c(Cl)c(Cl)c1Cl | – | 16.1 µM (active)
27 | CO/C=C(/C(=O)OC)c1ccccc1COc1cccc(C(F)(F)F)n1 | – | 9.71 µM (active)
28 | Cc1ccccc1O | inactive | –
29 | Nn1cnnc1 | inactive | –
30 | O=C(N[C@H]1CN2CCC1CC2)c1cc2ccoc2cn1 | inactive | –
31 | ClC1=C(Cl)[C@]2(Cl)[C@@H]3[C@@H]4C[C@@H]([C@H]5O[C@@H]45)[C@@H]3[C@@]1(Cl)C2(Cl)Cl | – | 9.92 µM (active)
32 | C1CC2OC2CC1C1CO1 (stereo not given) | inactive | –
33 | O=S(=O)(O)C(F)(F)C(F)(F)C(F)(F)C(F)(F)C(F)(F)C(F)(F)F | inactive | –
34 | O=C(O)C(F)(F)C(F)(F)C(F)(F)C(F)(F)C(F)(F)F | inactive | –
35 | CCCN(CCC)N=O | inactive | –
36 | CCOC(=O)C(O)(c1ccc(Cl)cc1)c1ccc(Cl)cc1 | inactive | –
37 | Cc1ccccc1[N+](=O)[O-] | inactive | –
38 | c1ccc(-c2ccccc2)cc1 | inactive | –
39 | Cc1cc(-c2ccc(N)c(C)c2)ccc1N | inactive | –
40 | ClC1=C(Cl)[C@]2(Cl)[C@@H]3[C@H]4C[C@H]([C@@H]5O[C@H]45)[C@@H]3[C@@]1(Cl)C2(Cl)Cl | – | 11 µM (active)
